# Results as given in the supplement of paper PMC6992640.
# ± gives the standard deviation of the averaged measurements.
# Columns and labels:
# Assay in all cases: cell viability (% of vehicle); higher = less cytotoxic
# Settings in all cases: 10 µM; 72 h
# [1] = system: HCI01 (cells of a triple-negative basal-like breast cancer xenograft)
# [2] = system: HCI03 (cells of an ER-positive luminal breast cancer xenograft)
# [3] = system: HCI09 (cells of a triple-negative luminal androgen receptor type breast cancer xenograft)
# [4] = system: HCI11 (cells of an ER-positive luminal breast cancer xenograft)
# [5] = system: HCI13 (cells of an ER-positive luminal breast cancer xenograft)
# [6] = system: HCI16 (cells of a triple-negative basal-like breast cancer xenograft)
# [7] = system: UCD52 (cells of a triple-negative basal-like breast cancer xenograft)
# [8] = system: WHIM2 (cells of a triple-negative basal-like breast cancer xenograft)
# [9] = system: WHIM30 (cells of a triple-negative basal-like breast cancer xenograft)
# 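Note: PDX cells carrying CMV promoter-driven luciferase, viability read as total photon flux per second by IVIS imaging following D-luciferin, vehicle control 0.1% DMSO.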
Structure (SMILES),cell viability [1],cell viability [2],cell viability [3],cell viability [4],cell viability [5],cell viability [6],cell viability [7],cell viability [8],cell viability [9]
O=C(O)c1ccccc1O [Salicylic acid],106 ± 7.3,114,138 ± 62,116,99.1 ± 7,98.3,120 ± 16,95.1 ± 13,118 ± 23
C=CC1=C(C(=O)O)N2C(=O)C(NC(=O)C(=NO)c3csc(N)n3)C2SC1 (stereo not drawn) [Cefdinir],96.2 ± 11,138,107 ± 6.3,120,130 ± 4.8,121,96.6 ± 12,98.1 ± 22,114 ± 8
CC(C)NCC(O)c1ccc(NS(C)(=O)=O)cc1.Cl (stereo not drawn) [Sotalol],120 ± 11,116,105 ± 37,103,103 ± 5.8,105,85.2 ± 2.1,101 ± 13,118 ± 17
CS(=O)(=O)O.N#CC1(c2ccc(NC(=O)c3cccnc3NCc3ccncc3)cc2)CCCC1 [Apatinib],140 ± 88,109,33.4 ± 8.3,65.4,65 ± 2,119,48.5 ± 6.5,85.3 ± 4.8,105 ± 19
O=C(CS(=O)Cc1ccco1)NCC=CCOc1cc(CN2CCCCC2)ccn1 (stereo not drawn) [Lafutidine],137 ± 32,136,107 ± 3.1,108,190 ± 46,119,89.1 ± 3.8,88.6 ± 19,114 ± 2
CC12CCC3=C4CCC(=O)C=C4CCC3C1CCC2(O)CC#N (stereo not drawn) [Dienogest],178 ± 40,124,94.3 ± 2.7,82.2,170 ± 3.3,164,92.3 ± 3.2,105 ± 6.8,139 ± 9
CC(C)(Sc1cc(C(C)(C)C)c(O)c(C(C)(C)C)c1)Sc1cc(C(C)(C)C)c(O)c(C(C)(C)C)c1 [Probucol],83.1 ± 22,129,116 ± 8.1,89.7,94.85 ± 0.74,103,93.68 ± 0.28,90.5 ± 23,113 ± 1.5
CCC(C)C(=O)OC1CCC=C2C=CC(C)C(CCC3CC(O)CC(=O)O3)C21 (stereo not drawn) [Mevastatin],129 ± 20,119,87.8 ± 22,120,92.7 ± 24,132,54.2 ± 10,86.8 ± 15,136 ± 4.6
Brc1c(NC2=NCCN2)ccc2nccnc12.O=C(O)C(O)C(O)C(=O)O [Brimonidine Tartrate],123 ± 9.2,125,78 ± 4.6,89.9,88.5 ± 4.5,124,90.8 ± 10,125 ± 25,98.4 ± 1.3
CC(S)C(=O)NCC(=O)O (stereo not drawn) [Tiopronin (Thiola)],104 ± 4.1,109,54.6 ± 48,107,105 ± 18,99.3,93.7 ± 3.6,103 ± 14,115 ± 4.5
CCCC1CC(C(=O)NC(C(C)Cl)C2OC(SC)C(OP(=O)(O)O)C(O)C2O)N(C)C1 (stereo not drawn) [Clindamycin Phosphate],140 ± 73,112,75.6 ± 25,96.6,86.2 ± 30,89.1,73.2 ± 16,92.7 ± 20,83.5 ± 1.4
CCCC(=O)OCOC(=O)C1=C(C)NC(C)=C(C(=O)OC)C1c1cccc(Cl)c1Cl (stereo not drawn) [Clevidipine Butyrate],106.5 ± 0.58,126,104 ± 19,112,105 ± 6.6,88.1,92.2 ± 1.5,100 ± 6.3,91 ± 2.4
COC(=O)C1C2CC3c4[nH]c5cc(OC)ccc5c4CCN3CC2CC(OC(=O)c2cc(OC)c(OC)c(OC)c2)C1OC (stereo not drawn) [Reserpine],123 ± 29,112,92.8 ± 4.8,89,129 ± 10,132,105 ± 1.3,88.36 ± 0.5,109 ± 7.1
CNC(=O)c1ccc(N2C(=S)N(c3ccc(C#N)c(C(F)(F)F)c3)C(=O)C2(C)C)cc1F [MDV3100 (Enzalutamide)],115 ± 11,138,104.5 ± 0.14,96.1,94.3 ± 22,107,117 ± 6,97.9 ± 3.6,157 ± 1.9
CC(c1ncncc1F)C(O)(Cn1cncn1)c1ccc(F)cc1F (stereo not drawn) [Voriconazole],121 ± 8.9,133,98.8 ± 11,121,137 ± 7.1,115,106 ± 22,105 ± 9.5,137 ± 22
CCOC(=O)C1=CC(OC(CC)CC)C(NC(C)=O)C(N)C1.O=P(O)(O)O (stereo not drawn) [Oseltamivir phosphate],111 ± 30,126,93.5 ± 5.9,95.4,93.1 ± 9,124,105 ± 16,98.9 ± 12,113 ± 1.6
S=P(N1CC1)(N1CC1)N1CC1,109 ± 26,143,104 ± 1.4,103,111.3 ± 0.35,120,96.8 ± 5.2,83.8 ± 23,119 ± 11
CC(=O)OC1(C(C)=O)CCC2C3CC(C)C4=CC(=O)CCC4(C)C3CCC21C (stereo not drawn) [Medroxyprogesterone acetate],122 ± 12,114,98.5 ± 53,78.4,152 ± 16,177,95 ± 3.6,87.8 ± 5.8,184 ± 9.5
NC(CO)(CO)CO [Trometamol],86.3 ± 6.3,114,94.9 ± 21,91.5,58.4 ± 13,104,86 ± 7,99.2 ± 16,113 ± 12

Structure (SMILES),cell viability [1],cell viability [2],cell viability [3],cell viability [4],cell viability [5],cell viability [6],cell viability [7],cell viability [8],cell viability [9]
Nc1cccc2c1C(=O)N(C1CCC(=O)NC1=O)C2=O (stereo not drawn) [Pomalidomide (CC-4047)],122 ± 2,126,87.9 ± 2.9,108,91.9 ± 8.8,103,104 ± 3.8,73.9 ± 5.1,133.9 ± 0.79
CC(=O)SC1CC2=CC(=O)CCC2(C)C2CCC3(C)C(CCC34CCC(=O)O4)C12 (stereo not drawn) [Spironolactone],109 ± 2.6,114,73.8 ± 9.1,110,75.9 ± 6.1,64.2,79.7 ± 14,88.8 ± 8.7,113 ± 10
O=c1[nH]c(=O)n(C2CC(O)C(CO)O2)cc1F (stereo not drawn) [Floxuridine],122 ± 5.9,103,103 ± 20,131,84.4 ± 5.7,161,167 ± 12,105 ± 13,149 ± 34
Nc1ccn(C2CSC(CO)O2)c(=O)n1 (stereo not drawn) [Lamivudine],106 ± 17,130,94.9 ± 7.3,107,124 ± 7.9,95.2,87.7 ± 6.8,94.3 ± 11,84.4 ± 12
N[C@@H](Cc1cc(I)c(Oc2cc(I)c(O)c(I)c2)c(I)c1)C(=O)O [L-Thyroxine],66.5 ± 44,151,114 ± 14,93.3,150 ± 56,136,85 ± 2.5,93.6 ± 27,177 ± 6.2
COC1C(OC(N)=O)C(O)C(Oc2ccc3c(O)c(NC(=O)c4ccc([O-])c(CC=C(C)C)c4)c(=O)oc3c2C)OC1(C)C.[Na+] (stereo not drawn) [Novobiocin Sodium],126 ± 61,153,93.1 ± 5.1,75.6,140 ± 2.5,130,120 ± 16,130 ± 5.4,116 ± 15
CC1(C)OC2COC3(COS(N)(=O)=O)OC(C)(C)OC3C2O1 (stereo not drawn) [Topiramate],103 ± 19,128,95.2 ± 20,138,133 ± 1.9,115,78.8 ± 6.2,105 ± 16,110 ± 5.4
CC(=O)O.NC(N)=NN=Cc1c(Cl)cccc1Cl [Guanabenz Acetate],134 ± 24,122,83.5 ± 5.4,108,101 ± 12,158,76.9 ± 2.8,109 ± 16,110 ± 20
CCNC1(C(N)=O)CCN(c2ncnc3c2nc(-c2ccccc2Cl)n3-c2ccc(Cl)cc2)CC1.Cl,83 ± 14,86,39.3 ± 16,75,81 ± 13,92.1,63.4 ± 1.6,89.6 ± 5.2,109 ± 9.3
O=C(C1CCCCC1)N1CC(=O)N2CCc3ccccc3C2C1 (stereo not drawn) [Praziquantel],99.2 ± 15,132,94.6 ± 5.6,93.1,134 ± 17,112,96.7 ± 4.2,94 ± 20,114 ± 7.9
COC(=O)Nc1nc2ccc(C(=O)c3ccc(F)cc3)cc2[nH]1 [Flubendazole],104 ± 3.6,103,103 ± 2.5,81.8,102 ± 8.7,140,80.3 ± 3.1,139 ± 36,106.1 ± 0.14
CCCNS(=O)(=O)Nc1ncnc(OCCOc2ncc(Br)cn2)c1-c1ccc(Br)cc1 [Macitentan],75.9 ± 56,109,65 ± 16,91.4,51.7 ± 28,91.8,75.383 ± 0.03,77.1 ± 37,101.4 ± 0.41
O=S(=O)([O-])CCS.[Na+] [Mesna],112.4 ± 0.12,118,98.4 ± 6.8,103,141 ± 28,97.2,89.3 ± 3.8,100 ± 13,106 ± 6.6
O=C1CCc2ccc(OCCCCN3CCN(c4cccc(Cl)c4Cl)CC3)cc2N1 [Aripiprazole],105 ± 16,127,73.6 ± 6.5,82,73.33 ± 0.076,127,73.9 ± 8.9,104 ± 6.5,122 ± 3.3
O=C1NC([O-])=NC1(c1ccccc1)c1ccccc1.[Na+] [Phenytoin sodium],97.2 ± 10,142,96.6 ± 14,101,104 ± 9.4,114,91.6 ± 8.2,105 ± 7.8,118 ± 8.7
CCOC(=O)C1=C(C)NC(C)=C(C(=O)OC)C1c1cccc([N+](=O)[O-])c1 (stereo not drawn) [Nitrendipine],111 ± 10,123,93.6 ± 17,112,104 ± 0.32,90.2,80.15 ± 0.7,95.6 ± 22,97.2 ± 5.3
Cc1cn(C2C=CC(CO)O2)c(=O)[nH]c1=O (stereo not drawn) [Stavudine (d4T)],112 ± 12,115,110 ± 14,91,82.13 ± 0.67,117,104 ± 11,95.9 ± 9.4,127 ± 5
CN(C)CC(c1ccc(O)cc1)C1(O)CCCCC1.O.O=C(O)CCC(=O)O (stereo not drawn) [Desvenlafaxine Succinate],91 ± 6.9,153,107 ± 13,92.6,110 ± 9.4,129,92.4 ± 9.8,105 ± 10,133 ± 2.2
